Among the data in PubChem BioAssay (NCI) are growth values, retold here.

About 83,000 compounds went through this panel and 20% of them were active in at least one assay; those are over-represented in the sample as a whole.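 Activity criterion: percent growth below 10, measured after cells in 96-well plates were exposed to a single compound concentration for 48 hours.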 A number with no mark means an inactive call. The source made the active and inactive calls.

Among the test systems are DU-145 prostate; K-562 leukemia; MALME-3M melanoma; MDA-MB-231 breast; RXF 393 renal; SF-268 CNS; SF-295 CNS; SF-539 CNS; UACC-257 melanoma; M14 melanoma; HCT-15 colon; HT29 colon; SNB-75 CNS; U251 CNS; PC-3 prostate; SK-MEL-5 melanoma; UACC-62 melanoma; LOX IMVI melanoma; SK-MEL-28 melanoma; SNB-19 CNS.
Common to all, as to experiment: NCI-60 one-dose screen, 48 h (100 = growth as untreated, 0 = no growth, -100 = all killed)
Common to all, as to settings: 10 µM unless noted

Turning to `CCN(CC)C(Cl)=Nc1ccc(Cl)cc1`, the growth was 119% with DU-145 prostate; 121% in the assay with K-562 leukemia; 116% in the assay on MALME-3M melanoma; 102% in the assay on MDA-MB-231 breast; 107% with RXF 393 renal; 106% with SF-268 CNS. For the same molecule, the growth was 97.1% with SF-295 CNS; 106% with SF-539 CNS; 98.8% with UACC-257 melanoma; 107% with M14 melanoma; 98.1% in the assay with HCT-15 colon; 97.3% in the assay with HT29 colon. Besides, the growth in the assay on SNB-75 CNS was 88.5%; in the assay with U251 CNS, 94%; with PC-3 prostate it was 103%; with SK-MEL-5 melanoma, 102%; with UACC-62 melanoma it was 102%; in the assay on LOX IMVI melanoma, 102%. Also, in the assay on SK-MEL-28 melanoma, the growth is 106%.
Consider `CC[C@H](Nc1nc(C)nc(N)c1C#N)c1nc2cccc(NCc3ccc(C(=O)NO)cc3)c2c(=O)n1-c1ccccc1`, for which the growth was 11.2% in the assay with DU-145 prostate; 2.24% (active) with K-562 leukemia; 2.94% (active) with MALME-3M melanoma; 14.7% in the assay with MDA-MB-231 breast; -27.2% (active) in the assay on RXF 393 renal; 12.3% in the assay on SF-268 CNS. Further, the growth is 21.5% in the assay on SF-295 CNS; 14.6% in the assay on SF-539 CNS; -3.98% (active) in the assay on UACC-257 melanoma; 8.71% (active) in the assay with M14 melanoma; 21% in the assay with HCT-15 colon; 14.8% with HT29 colon. In addition, the growth is 7.85% (active) in the assay with SNB-75 CNS; 1.03% (active) in the assay on U251 CNS; 8.89% (active) in the assay on PC-3 prostate; -20.4% (active) in the assay with SK-MEL-5 melanoma; 4.19% (active) in the assay with UACC-62 melanoma; -59.6% (active) with LOX IMVI melanoma.
For `Cc1nc2ccc(Nc3nc(Cl)nc(N4CCOCC4)n3)cc2n1Cc1ccccc1`, the growth is 94.2% in the assay on DU-145 prostate; 25.7% in the assay with K-562 leukemia; 96.8% in the assay on MALME-3M melanoma; 64.4% with MDA-MB-231 breast; 65.1% in the assay on RXF 393 renal; 77% in the assay on SF-268 CNS. Also, the growth in the assay with SF-295 CNS is 87.3%; with SF-539 CNS, 84.7%; in the assay with UACC-257 melanoma it was 104%; with M14 melanoma, 103%; in the assay with HCT-15 colon, 76.9%; in the assay on HT29 colon, 96%. Besides, the growth in the assay on SNB-19 CNS was 94.6%; in the assay on U251 CNS, 90.5%; in the assay on PC-3 prostate, 87.1%; with SK-MEL-5 melanoma it was 89.5%; with UACC-62 melanoma, 92.3%; in the assay with LOX IMVI melanoma, 67.7%. The growth in the assay with SK-MEL-28 melanoma is 82.8%.
Regarding `NS(=O)(=O)c1ccc(N2N=C(c3cccs3)CC2c2ccccc2O)cc1` (stereo not drawn), the growth in the assay with DU-145 prostate is -45% (active); in the assay with K-562 leukemia it was 4.59% (active); with MALME-3M melanoma, 47.9%; in the assay on MDA-MB-231 breast, -19.3% (active); with RXF 393 renal it was 27.1%; in the assay with SF-268 CNS it was 7.15% (active). Also, the growth with SF-295 CNS was 1.4% (active); in the assay with SF-539 CNS it was -23.5% (active); in the assay on UACC-257 melanoma it was 33.2%; in the assay with M14 melanoma, 0.852% (active); in the assay with HCT-15 colon, 4.16% (active); with HT29 colon, -25.6% (active). For the same molecule, the growth with SNB-19 CNS is 63.3%; in the assay with U251 CNS it was 0.571% (active); with PC-3 prostate it was 8.13% (active); with SK-MEL-5 melanoma, -29.1% (active); in the assay with UACC-62 melanoma it was 24.2%; with LOX IMVI melanoma, 13.5%. The growth with SK-MEL-28 melanoma is 27.3%.
As for `O=C1/C(=C\c2cccn2Cc2ccc(Cl)cc2)c2ccccc2N1c1c(Cl)cccc1Cl`, the growth in the assay on DU-145 prostate was 105%; in the assay with K-562 leukemia, 75.6%; in the assay on MALME-3M melanoma, 79.5%; in the assay on MDA-MB-231 breast, 68.1%; with RXF 393 renal, 78.3%; with SF-268 CNS, 88.1%. Further, the growth with SF-295 CNS is 87.7%; in the assay on SF-539 CNS it was 88.8%; in the assay on UACC-257 melanoma it was 93.1%; in the assay with M14 melanoma, 101%; in the assay with HCT-15 colon, 61.4%; in the assay on SNB-75 CNS it was 82.2%. The growth is 87.8% with SNB-19 CNS; 75.6% with U251 CNS; 57.5% in the assay on PC-3 prostate; 66.1% in the assay with SK-MEL-5 melanoma; 71.7% with UACC-62 melanoma; 91.9% with LOX IMVI melanoma. In addition, in the assay on SK-MEL-28 melanoma, the growth was 91%.
As for `C=CCn1c(C)nc2cc(Nc3nc(N4CCCC4)nc4nc[nH]c34)ccc21`, the growth with DU-145 prostate was 48.2%; in the assay with K-562 leukemia, -9.1% (active); in the assay with MALME-3M melanoma, -29.3% (active); in the assay with MDA-MB-231 breast, -25% (active); in the assay with RXF 393 renal it was 54.4%; in the assay on SF-268 CNS, 29.3%. In addition, the growth was 31.2% in the assay on SF-295 CNS; -18.7% (active) in the assay on SF-539 CNS; 60.9% in the assay on UACC-257 melanoma; 28.8% with M14 melanoma; 94.4% in the assay on HCT-15 colon; 12.4% with HT29 colon. Also, the growth in the assay on SNB-19 CNS is 44.9%; with U251 CNS, 21.2%; in the assay on PC-3 prostate, 42.6%; in the assay with SK-MEL-5 melanoma it was 49.5%; with UACC-62 melanoma, 31.7%; in the assay with LOX IMVI melanoma, 37.8%. For the same molecule, the growth in the assay with SK-MEL-28 melanoma is 30.3%.
Turning to `Clc1ccc(-c2nc(Br)cn3ccnc23)cc1`, the growth was 91% with DU-145 prostate; 90.2% in the assay with K-562 leukemia; 103% with MALME-3M melanoma; 69.6% in the assay on MDA-MB-231 breast; 90.4% in the assay on RXF 393 renal; 81.7% with SF-268 CNS. For the same molecule, the growth with SF-295 CNS was 93.4%; in the assay with SF-539 CNS, 81.6%; with UACC-257 melanoma, 95.8%; in the assay on M14 melanoma it was 94.3%; with HCT-15 colon, 86.1%; in the assay on SNB-75 CNS it was 91%. Also, the growth with SNB-19 CNS is 82.5%; with U251 CNS, 78.2%; in the assay with PC-3 prostate it was 81.6%; with SK-MEL-5 melanoma it was 80.7%; in the assay on UACC-62 melanoma it was 77.4%; in the assay with LOX IMVI melanoma it was 77.8%. For the same molecule, in the assay with SK-MEL-28 melanoma, the growth is 100%.
In the case of `CC(=O)c1cc(C(=O)c2ccc3c(c2)Sc2ccccc2N3)c2c(C)cccn12`, the growth is 13.9% with DU-145 prostate; 7.8% (active) with K-562 leukemia; 62.3% in the assay on MALME-3M melanoma; 19.7% with MDA-MB-231 breast; -7.81% (active) in the assay on RXF 393 renal; 28.4% with SF-268 CNS. Also, the growth with SF-295 CNS is 4.09% (active); with SF-539 CNS it was -28.4% (active); with UACC-257 melanoma it was 77%; in the assay on M14 melanoma, 16.9%; in the assay with HCT-15 colon it was 15.8%; in the assay with HT29 colon it was 12%. In addition, the growth in the assay with SNB-19 CNS is 33.8%; in the assay on U251 CNS, 13.6%; in the assay on SK-MEL-5 melanoma it was 8.21% (active); in the assay on UACC-62 melanoma, 26.3%; in the assay with LOX IMVI melanoma, 14.1%; in the assay on SK-MEL-28 melanoma it was 62.5%.
Regarding `O=c1cc(N2CCOCC2)oc2c(-c3ccc4c(c3)OCCO4)csc12`, the growth is 22.8% with DU-145 prostate; 25.6% in the assay on K-562 leukemia; -3.44% (active) in the assay with MALME-3M melanoma; 20.3% in the assay with MDA-MB-231 breast; -22.5% (active) with RXF 393 renal; 29.8% in the assay on SF-268 CNS. The growth with SF-295 CNS is 0.878% (active); in the assay with SF-539 CNS, 3.65% (active); in the assay on UACC-257 melanoma, 18.6%; with M14 melanoma, 12.3%; in the assay on HCT-15 colon, 16.9%; in the assay on SNB-19 CNS, 25.6%. The growth in the assay on U251 CNS was 31.2%; in the assay with PC-3 prostate it was 21.8%; in the assay on SK-MEL-5 melanoma, -7.05% (active); in the assay with UACC-62 melanoma, -1.9% (active); with LOX IMVI melanoma, 10.3%; in the assay on SK-MEL-28 melanoma, 22.3%.
